# Test results reported in paper PMC13494018.
# Unmarked numbers belong to inactive results. No rule for the calls is given here.
# Biological target: VTCN1, Q7Z7D3
# Sequence (Q7Z7D3 whole entry): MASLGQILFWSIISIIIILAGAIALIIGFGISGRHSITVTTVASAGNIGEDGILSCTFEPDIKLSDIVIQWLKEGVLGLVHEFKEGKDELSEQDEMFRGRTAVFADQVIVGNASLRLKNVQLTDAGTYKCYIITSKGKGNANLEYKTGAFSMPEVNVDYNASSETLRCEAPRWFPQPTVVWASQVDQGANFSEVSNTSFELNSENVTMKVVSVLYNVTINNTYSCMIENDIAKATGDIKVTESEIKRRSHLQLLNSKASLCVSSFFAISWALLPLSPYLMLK
row,Binder,binding in a display sort
1,design_608_fd41b8f9-4da9-4c78-93ec-aaa316ed4933_750_dldesign_0_cycle1_af2pred (protein) GEETEKLKKELEKAEKEAKEALKKAKELTKEEAKKLLSEQAAKVAELAAESSKDKEVSKEAKKVLKEVRKEGKEILEEK,not found
2,design_608_fd41b8f9-4da9-4c78-93ec-aaa316ed4933_323_dldesign_0_cycle1_af2pred (protein) VLEEVLKLGKEAAEALLKPNGKEEAAKLVEEAEKVVKSHPNAPTEASYVLVTMRRAVRKPDHEEGAKRVREAVEEAE,not found
3,design_608_fd41b8f9-4da9-4c78-93ec-aaa316ed4933_796_dldesign_0_cycle1_af2pred (protein) EEAKEKAKKLEEEALKKAKEAGELIGKPKQVVHLTKLAIEDPELIPLAKKAILEAAKELKKKDPEKGKKAEELAKEMEKYVKEANKLK,not found
4,design_608_fd41b8f9-4da9-4c78-93ec-aaa316ed4933_704_dldesign_0_cycle1_af2pred (protein) DAAAATARALADQAVAAGKAGEEGDLATAKAARETLAALREELRKLVEEDPSVAPYASAGMAEGYQAIAEGFKKNS,not found
5,design_608_fd41b8f9-4da9-4c78-93ec-aaa316ed4933_228_dldesign_0_cycle1_af2pred (protein) GEEVIKEIAEEEIKEAEKTLKEAEKLLKKGGTEEAKEAVEKAKEYIKKGKEKLEEGDYKTAYSLATLGKHNAEIAIKLIKEKN,not found
6,design_608_fd41b8f9-4da9-4c78-93ec-aaa316ed4933_287_dldesign_0_cycle1_af2pred (protein) MEAENMEKAIKKLREGKAALKTTPEEAARVLRAQAKELKELAKKSSPENAAFMETQAKAMEKKAKELEAKAAA,not found
7,design_608_fd41b8f9-4da9-4c78-93ec-aaa316ed4933_536_dldesign_0_cycle1_af2pred (protein) NNAEASKLAHEGYEYRAEGAQLSKKNPAKAAVLFEEAAKKFAEAAKLAEDPEDKKLLQAYADRALAEAKKAAAEAAKALA,not found
8,design_608_fd41b8f9-4da9-4c78-93ec-aaa316ed4933_446_dldesign_0_cycle1_af2pred (protein) LEATAEAYAEAILHAGEEAAKVAKKLSEELAEEVRKKAEEFAKKALDDPSKAKEYLKKAREYFKKVVEEVKEKL,not found
9,design_608_fd41b8f9-4da9-4c78-93ec-aaa316ed4933_265_dldesign_0_cycle1_af2pred (protein) GLKEELRKLATQYMHEAAEYAAEAEHLANRGGDLAEVEEAAKKAKEYAEKSIELMKEAGTEEEYEKAKKVAEKLIARAEAALKKK,not found
10,design_608_fd41b8f9-4da9-4c78-93ec-aaa316ed4933_913_dldesign_0_cycle1_af2pred (protein) ATLAELSAAFAKAYELIAEGEKASPEEGVKLMEKAKEEVEAARKLAEASADKEAALAGVERLAKRVEENKAKAEAKLKAA,not found
11,design_608_fd41b8f9-4da9-4c78-93ec-aaa316ed4933_509_dldesign_0_cycle1_af2pred (protein) EEEKSKLTREAADAVRTFGKNATKARPEMSRLEVMDKIDAGLENPELLKETTEEYAEAAKEKGLEEDAEKIKESGKILLKYVKE,not found
12,design_608_fd41b8f9-4da9-4c78-93ec-aaa316ed4933_544_dldesign_0_cycle1_af2pred (protein) AAAAAAEAAAKVAKVKELAKEAAEDPSKAPEVYKEGKKIADAATPETAAAIAAEMHKGHEERAENSWKRSRE,not found
13,design_608_fd41b8f9-4da9-4c78-93ec-aaa316ed4933_998_dldesign_0_cycle1_af2pred (protein) SELAKKAIEHLKKAIELAKTDPKYAPQIIAAAKAAIAALEKGDYEKAYKEASKALSIAYAAGNKEAEEELSEALYYIVKASK,not found
14,design_608_fd41b8f9-4da9-4c78-93ec-aaa316ed4933_209_dldesign_0_cycle1_af2pred (protein) AEEEEEKKREKLLEEAKKLGKEAAKYVKKAIAKGKTEEATALAAEASKALLALYDLDAAGEPYEKAKAEYDKIKELTEKIKALAE,not found
15,design_608_fd41b8f9-4da9-4c78-93ec-aaa316ed4933_581_dldesign_0_cycle1_af2pred (protein) SEELEKVKKLLEKGIETAKKNPVKGASLLLKAEHMAKQLAEKKKGTEEAKELEELSKKAKEEFDKAAKKISE,not found
16,design_608_fd41b8f9-4da9-4c78-93ec-aaa316ed4933_615_dldesign_0_cycle1_af2pred (protein) DPAEELAKKLLEIADLAAKPETLEKALEEAEKLKEEALKLAEKYADDPALKKKYLKAAKTAESFIEDIKRSKEL,not found
17,design_608_fd41b8f9-4da9-4c78-93ec-aaa316ed4933_627_dldesign_0_cycle1_af2pred (protein) SEKKKVGEEAYKVASRALSIAYAKGDKEFEEKAEELLEKVEEVKKNGNLEEAKKALEEAKALLKEAEKLAKER,not found
18,design_608_fd41b8f9-4da9-4c78-93ec-aaa316ed4933_669_dldesign_0_cycle1_af2pred (protein) KEELKKALEKTRKEVKAAAAGKPQDVIDVIRKGAKEAEKLNKNAGILLEAAANRAEFAGATPAEAAAIALKAIERAEKE,not found
19,design_608_fd41b8f9-4da9-4c78-93ec-aaa316ed4933_922_dldesign_0_cycle1_af2pred (protein) GETEKLREEAQKLMDEAVDLLDKAKTEEEVEKAVEIAEEAYKVAAKATPEIAESALKGYKGLKKMAEEIKKVLKK,not found
